According to the supplement of paper PMC10338343:
± gives the standard deviation.

System: MILI (PIWIL2) piRISC loaded with piRNA #1 (26 nt)
Experiment: pre-steady-state target cleavage rate (min^-1); guide: piRNA #1 5'p-UGAGGUAGUAGGUUGUAUAGUAUCCA; MIWI and MILI are mouse PIWI proteins and EfPiwi is from a freshwater sponge; tags in brackets are library labels; higher = faster piRNA-guided slicing of the target
Conditions: auxiliary factor: 500 nM mouse GTSF1
Procedure, shortened: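 The pre-steady-state cleavage rate was obtained by Cleave-'n-Seq with a burst-and-steady-state fit. A transcribed, DNA-blocked target RNA library (0.1 nM) was mixed with 1 nM active affinity-purified piRISC carrying one synthetic guide, with or without 500 nM GTSF1 partner protein, in HEPES–potassium acetate buffer at 33 °C for 0–8 or 0–960 min. Uncleaved targets were sequenced and normalised to depth and to weakly complementary targets, with three trials pooled and k3 capped at 0.0001 min^-1.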

Question: How did the “pre-steady-state target cleavage rate” value turn out when GGAGACCUUAGUAUACAAGCUACUACCUCA was run?
Answer: The value was 0.174 ± 0.012.

Question: With GGAGUCCUUACUAUACAACCUACUACCUCA as the sequence, how does the “pre-steady-state target cleavage rate” value read?
Answer: Its value is 0.174 ± 0.011.

Question: Which “pre-steady-state target cleavage rate” value does the source give for GGAGACCUAUGUAUACAACUUACUACCUCA here?
Answer: Its value is 0.0134 ± 0.0024.

Question: With GGAGACCUUACUAUACAACCUAGAUCCUCA as the sequence, how does the “pre-steady-state target cleavage rate” value read?
Answer: Its value is 0.00967 ± 0.0031.

Question: Which “pre-steady-state target cleavage rate” value does the source give for GGAGACCUAUGUAAUCAACCUACUACCUCA here?
Answer: The value was 0.00445 ± 0.003.

Question: Which “pre-steady-state target cleavage rate” value does the source give for GGAGACCUAACUAAACAAGCUACUACCUCA here?
Answer: The value was 0.15 ± 0.02.

Question: With GGAGACCUUUCUUUACAACCUACUACCUCA as the sequence, how does the “pre-steady-state target cleavage rate” value read?
Answer: The value was 0.07 ± 0.012.

Question: How did the “pre-steady-state target cleavage rate” value turn out when GGAGACCUUAGUAUACAUCCUACUACCUCA was run?
Answer: The value was 0.126 ± 0.018.

Question: With GGAGACCUAUGUAUACCACCUACUACCUCA as the sequence, how does the “pre-steady-state target cleavage rate” value read?
Answer: The value was 0.0404 ± 0.0088.

Question: Which “pre-steady-state target cleavage rate” value does the source give for GGAGACCUAUGAUAUCAACCUAUCUACCUCA here?
Answer: The value was 0.00534 ± 0.002.

Question: How did the “pre-steady-state target cleavage rate” value turn out when GGAGACCAUAGUAUACAACGUACUACCUCA was run?
Answer: Its value is 0.0174 ± 0.0033.

Question: GGAGACGAUAGUAUACUACCUACUACCUCA was tested. Which “pre-steady-state target cleavage rate” value did it give?
Answer: Its value is 0.148 ± 0.012.

Question: GGAGACCAUAGUAUACAACCUACUUCCUCA was tested. Which “pre-steady-state target cleavage rate” value did it give?
Answer: The value was 0.073 ± 0.014.

Question: For GGAGACCUAUGUAUACAAGCUACUACCUCA, which “pre-steady-state target cleavage rate” value is on record?
Answer: Its value is 0.147 ± 0.013.

Question: For GGAGACCAUACUAUACAACCUAUACCUCA, which “pre-steady-state target cleavage rate” value is on record?
Answer: The value was 0.016 ± 0.0051.

Question: With GGAGACCUAUGAAUACUACCUACUUCCUCA as the sequence, how does the “pre-steady-state target cleavage rate” value read?
Answer: The value was 0.0037 ± 0.0024.

Question: Which “pre-steady-state target cleavage rate” value does the source give for GGAGUCGAUACUAUAGAACCUACUACCUCA here?
Answer: Its value is 0.0641 ± 0.0083.

Question: For GGAGACCUAUCUAUACAACCUACCACCUCA, which “pre-steady-state target cleavage rate” value is on record?
Answer: The value was 0.0927 ± 0.018.

Question: GGAGAGGAUACUAUACUACCUACUACGUCA was tested. Which “pre-steady-state target cleavage rate” value did it give?
Answer: The value was 0.0806 ± 0.01.

Question: For GGAGACCUUACUAUACUUCCUACUACCUCA, which “pre-steady-state target cleavage rate” value is on record?
Answer: Its value is 0.127 ± 0.011.

Question: GGAGACCUAUCUAUACAACCAACUUCCUCA was tested. Which “pre-steady-state target cleavage rate” value did it give?
Answer: The value was 0.00361 ± 0.0027.

Question: GGAGACCUAUGAUAUCAACCUAGUACCUGA was tested. Which “pre-steady-state target cleavage rate” value did it give?
Answer: The value was under 0.0001.

Question: For GGAGACCUAUCUAUACAAACUACUACCUCA, which “pre-steady-state target cleavage rate” value is on record?
Answer: The value was 0.171 ± 0.015.

Question: For “GGAGACCUAUGAUUACAACCUACUACCUCA [g2:g17:cont:t1A]”, which “pre-steady-state target cleavage rate” value is on record?
Answer: The value was 0.00593 ± 0.0026.

Question: With GGAGACCUAUGAUUACAAACUACUACCUCA as the sequence, how does the “pre-steady-state target cleavage rate” value read?
Answer: The value was 0.0225 ± 0.0059.

Question: For GGAGACCUAUCUAUACAACCUACUUCGUCA, which “pre-steady-state target cleavage rate” value is on record?
Answer: The value was 0.0271 ± 0.0057.

Question: Which “pre-steady-state target cleavage rate” value does the source give for GGAGACCUAACUUUACAACCUACUACCACA here?
Answer: Its value is 0.109 ± 0.024.

Question: How did the “pre-steady-state target cleavage rate” value turn out when GGAGACCUAUGUAUACAACAUACUACCUCA was run?
Answer: Its value is 0.0179 ± 0.0028.

Question: Which “pre-steady-state target cleavage rate” value does the source give for GGAGACCUAUGUAUUCAACCUACAACCUCA here?
Answer: Its value is 0.0352 ± 0.0064.

Question: Which “pre-steady-state target cleavage rate” value does the source give for GGAGAGGAUAGUAUACAACCUAGUACCUCA here?
Answer: Its value is 0.0263 ± 0.008.

Question: GGAGACCUAUGUAUACAAGCUACUACCUGA was tested. Which “pre-steady-state target cleavage rate” value did it give?
Answer: The value was 0.0868 ± 0.015.

Question: For GGAGACCUUACUAUACAAACUACUACCUCA, which “pre-steady-state target cleavage rate” value is on record?
Answer: Its value is 0.204 ± 0.014.

Question: How did the “pre-steady-state target cleavage rate” value turn out when GGAGACCUAUGAUAACAACCUACUGCCUCA was run?
Answer: Its value is 0.00428 ± 0.0031.

Question: GGAGACCUUACUAUACAACCUAGCUACCUCA was tested. Which “pre-steady-state target cleavage rate” value did it give?
Answer: The value was 0.0317 ± 0.0069.

Question: GGAGACCUAUGUAUACUACCUACUACCACA was tested. Which “pre-steady-state target cleavage rate” value did it give?
Answer: Its value is 0.0548 ± 0.008.

Question: With GGAGACCUAUGUAUACAACCUAGUUCCUCA as the sequence, how does the “pre-steady-state target cleavage rate” value read?
Answer: The value was 0.00347 ± 0.003.

Question: With GGAGACCUAACUAAUCAACCUACUACCUCA as the sequence, how does the “pre-steady-state target cleavage rate” value read?
Answer: The value was 0.0719 ± 0.016.

Question: With GGAGACCUAUGAUAUGUUGCUACUCCCUCA as the sequence, how does the “pre-steady-state target cleavage rate” value read?
Answer: The value was under 0.0001.

Question: Which “pre-steady-state target cleavage rate” value does the source give for GGAGACCUAUGAAUACAACUUACUACCUCA here?
Answer: The value was 0.00939 ± 0.003.

Question: How did the “pre-steady-state target cleavage rate” value turn out when GGAGACCUAACUAUGACAACCUACUACCUCA was run?
Answer: The value was 0.0415 ± 0.0097.
